Bioassay records deposited in PubChem by several laboratories.
CRFR2-BP ag = agonists of CRF-BP/CRF-R2 complex, primary screen, cell-based, HEK293, calcium dye fluorescence, uHTS | calcium dye fluorescence (FLIPR); percent of saturating CRF peptide response | activation, % at 13.2 µM | actives 0.46% (n = 350,000) | AID 588473, 2011;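 active = activation of at least 50%, plus an integration ratio under a set limit after plate pattern correction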;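 also: plate controls were neutral control wells without compound for no effect and CRF at EC100 for full effect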
CRFBP-R2 block = antagonists of CRF-BP/CRF-R2 complex, primary screen, cell-based, HEK293, calcium dye fluorescence, uHTS; CRF-induced calcium fluorescence; actives 0.59% (n = 350,000); inhibition, % at 11.8 µM;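 active = inhibition of the ligand-induced calcium signal above about 50% at the single tested concentration, limit read from the data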
NTR1 ag = agonists of human NTR1, primary screen, imaging, U2OS cells, beta-arrestin-GFP, high content | Neurotensin receptor type 1 (Homo sapiens), P30989 | NTR1-U2OS beta-arrestin-GFP spot imaging, agonist mode | activation, % at 20 µM | actives 0.17% (n = 330,000);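 active = activation at or above 40% of the spot to cytoplasm intensity ratio, with at least 20 cells analyzed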;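 also: 0% = DMSO without peptide and 100% = 100 nM NTR1 peptide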
Target sequence (P30989 whole entry, looked up): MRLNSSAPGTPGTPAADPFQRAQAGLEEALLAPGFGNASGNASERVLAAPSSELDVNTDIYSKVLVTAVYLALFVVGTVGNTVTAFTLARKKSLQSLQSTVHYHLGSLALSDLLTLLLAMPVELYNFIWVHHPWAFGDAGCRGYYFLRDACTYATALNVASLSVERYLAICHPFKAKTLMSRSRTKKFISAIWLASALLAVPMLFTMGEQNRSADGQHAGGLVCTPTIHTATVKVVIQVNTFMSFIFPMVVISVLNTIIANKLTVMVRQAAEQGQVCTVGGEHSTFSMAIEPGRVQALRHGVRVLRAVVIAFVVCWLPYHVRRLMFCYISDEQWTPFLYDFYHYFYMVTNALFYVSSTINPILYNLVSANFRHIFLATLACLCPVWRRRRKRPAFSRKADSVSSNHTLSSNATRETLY
V-ATPase pH = regulators of yeast V-ATPase proton pumping, primary screen, pHLuorin cytosolic pH fluorescence; S. cerevisiae; response, % at 10 µM; actives 0.37% (n = 350,000); in the data active = response mostly above about 7.3%, no sharp cut-off; inactive = mostly below about 5.4%; also: actives read high
Starred values were filed as active, the others as inactive; x = no result shown. The list is not random: actives were taken first. Their share in the collection is about 1.5%.

SMILES	CRFR2-BP ag	CRFBP-R2 block	NTR1 ag	V-ATPase pH
Nc1ccc(C(=O)N/N=C\c2ccc(OC(=O)c3ccccc3Cl)cc2)cc1	-0.1	-4.2	-0.7	-1.0
Cc1ccc(C)n1NC(=O)c1ccccc1O	2.9	79.5*	-0.9	-2.3
CC(C)(C)C(=O)NC(=S)NNC(=O)c1sc2ccccc2c1Cl	225.8*	-261.7	-3.3	-1.1
CN(C)S(=O)(=O)c1cccc(C(=O)N(Cc2ccc(F)cc2)Cc2ccco2)c1	-1.6	12.4	-0.1	5.0
CN(C(=O)COC(=O)C(Cc1ccccc1)NC(=O)c1ccccc1)c1ccccc1 (stereo unspecified)	1.0	17.5	-1.8	-2.8
COCc1cc(=O)n2[nH]c(-c3ccccc3)cc2n1	-4.4	78.8*	-0.9	-2.7
OCCN1CCN(c2cc(C(F)(F)F)nc3c(F)cccc23)CC1	1.3	-19.9	2.0	-2.6
COCCCn1c(-c2ccsc2)nc2c1c(=O)[nH]c(=O)n2Cc1ccccc1	-0.4	-12.7	3.7	5.0
CSCCC(NC(=O)COc1ccccc1)C(=O)N(C)Cc1ccc(SC)cc1 (stereo unspecified)	-1.1	0.4	-0.6	-2.2
c1ccc(CN2CCN(c3nc(NCc4ccco4)c4ccccc4n3)CC2)cc1	0.9	-10.7	44.2*	-0.6
CCc1c(C)c2cc(Cl)c(O)c(CN3CCCC3)c2oc1=O	-1.5	2.8	-1.2	8.0
Nc1ccc(O)c2c1C(=O)c1ccccc1C2=O	4.3	1.3	-3.0	1.6
CC(C)N1CCc2c(sc(NC(=O)c3ccc4ccccc4c3)c2C(N)=O)C1	124.3*	-114.7	0.6	2.8
CC(=O)c1sc2nsc(SCCN3CCCCC3)c2c1N	1.1	-7.4	-0.9	-3.0
CC(=O)N1CCN(S(=O)(=O)c2cccc(C(=O)NCc3ccc(F)cc3)c2)CC1	1.5	89.3*	3.2	2.2
Cc1ccc(CCNC(=O)C2CCC(=O)N2C2CCCC2)cc1 (stereo unspecified)	-0.6	62.5*	0.3	-2.7
O=C(CSc1nc2ccsc2c(=O)n1Cc1ccc(C(=O)O)cc1)NCC1CCCO1 (stereo unspecified)	-2.3	1.6	-0.1	-2.0
CC(CCN1C(Nc2ccccc2)=NC[C@@H]1Cc1ccccc1)c1ccccc1 (stereo partly specified)	-1.4	-13.1	-3.2	8.0
COc1ccc(C(=O)NC(=S)NNC(=O)c2ccccc2C)cc1	116.1*	31.3	1.1	-0.2
COc1ccc(-c2nc3scc(-c4ccc(OC)c(OC)c4)c3c(=O)o2)cc1	-0.6	56.9*	0.2	0.0
Fc1cccc(NC(=S)NCc2ccc(Cl)cc2)c1	-2.5	53.9*	3.7	0.1
O=C(c1cc2ccccn2n1)N1CCN(c2cccc(C(F)(F)F)c2)CC1	-11.1	6.8	0.5	3.9
COC(=O)c1ccc2c(c1)C(=O)/C(=C/c1ccc(C)cc1)O2	4.1	-20.7	3.4	1.0
CCOC(=O)C1(Cc2ccccc2Cl)CCN(C(=O)CCn2ccnc2C)CC1	-1.2	-5.0	0.4	-2.0
Cc1ccccc1S(=O)(=O)N1[C@@H](c2ccc(Cl)cc2)C(C(=O)O)=CC[C@H]1c1ccc(Cl)cc1	5.2	13.3	6.9	0.5
SMILES	CRFR2-BP ag	CRFBP-R2 block	NTR1 ag	V-ATPase pH
Nc1c(C(=O)c2ccccc2)sc2nsc(SCCN3CCCC3)c12	102.2*	-79.9	1.6	1.2
Cc1nn(-c2ccccc2)c2nc(C(F)(F)F)[nH]c(=O)c12	-0.8	28.4	2.1	-2.6
N#CC(C#N)=NNc1ccc(S(=O)(=O)N2CCCCC2)cc1	98.8*	66.1*	-0.5	0.3
Cc1ccc(S(=O)(=O)N2CCCCC2)cc1NC(=O)c1cc2ccccc2o1	1.1	-4.7	-1.0	26.9*
CN(C)c1ccc(/C=C(\C#N)C(=O)Nc2nc3c(s2)CCN(Cc2ccccc2)C3)cc1	345.2*	-459.0	-0.1	-2.4
CC(C)NC(=O)Nc1cccc2c1O[C@H](CN(C)C(=O)NC1CCCCC1)[C@@H](C)CN([C@H](C)CO)C2=O	2.2	-3.2	-0.6	1.1
COc1cccc(/C=C2\C(=O)C(=O)c3ccccc32)c1	-3.4	76.3*	-0.5	-1.5
CSC1=NSC2=NC(=O)/C(=C\c3coc4ccccc4c3=O)C(=N)N12	197.1*	-200.9	x	3.4
C[C@@H]1CN([C@H](C)CO)C(=O)CCCn2nncc2CO[C@H]1CN(C)S(=O)(=O)c1cccc(C#N)c1	2.0	2.4	x	-0.2
COc1cc(C=C2C(=O)c3ccccc3C2=O)cc(OC)c1	0.0	-7.3	0.2	-6.1
O=c1ncn(-c2cccc([N+](=O)[O-])c2)c2ccccc12	-0.9	21.9	-0.1	-1.2
